Calls of active or inactive are those of the source. Unless noted, no rule for the calls is given here.
Columns and labels:
[1] = resazurin metabolic signal in HepG2 cells – cell-based, resazurin fluorescence, 24 h, PK04 Diversity Set, profiling panel (AID 1172); conditions: HepG2 viability, higher = more signal; also: test concentration not given here
[2] = budding yeast growth changes without added modifier – OD600, strain BY4716, 24 h, basal condition, primary screen (AID 1173); conditions: S. cerevisiae BY4716 growth, OD600, 24 h; higher = more signal, called active from +8 up or from −8 down
[3] = viability profiling in MM1S myeloma cells – cell-based, resazurin fluorescence, basal, 24 h, PK04 Diversity Set, profiling panel (AID 1174); conditions: higher = more signal, called active from +8 up or from −8 down;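 also: MM1S multiple myeloma cell line; test concentration not given here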
[4] = molecular target: Dihydroorotate dehydrogenase (quinone), mitochondrial (Plasmodium falciparum (isolate 3D7)) (UniProt Q08210); assay: inhibition of P. falciparum DHODH – biochemical, C-terminal His tag, absorbance 600 nm, primary screen (AID 1175); conditions: PfDHODH enzyme, DCIP absorbance 600 nm; higher = more signal, called active from +8 up or from −8 down;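 also: recombinant parasite enzyme with a five histidine tag at its C terminus; test concentration not given here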
Dihydroorotate dehydrogenase (quinone), mitochondrial (Plasmodium falciparum (isolate 3D7)), sequence (Q08210 whole entry, looked up): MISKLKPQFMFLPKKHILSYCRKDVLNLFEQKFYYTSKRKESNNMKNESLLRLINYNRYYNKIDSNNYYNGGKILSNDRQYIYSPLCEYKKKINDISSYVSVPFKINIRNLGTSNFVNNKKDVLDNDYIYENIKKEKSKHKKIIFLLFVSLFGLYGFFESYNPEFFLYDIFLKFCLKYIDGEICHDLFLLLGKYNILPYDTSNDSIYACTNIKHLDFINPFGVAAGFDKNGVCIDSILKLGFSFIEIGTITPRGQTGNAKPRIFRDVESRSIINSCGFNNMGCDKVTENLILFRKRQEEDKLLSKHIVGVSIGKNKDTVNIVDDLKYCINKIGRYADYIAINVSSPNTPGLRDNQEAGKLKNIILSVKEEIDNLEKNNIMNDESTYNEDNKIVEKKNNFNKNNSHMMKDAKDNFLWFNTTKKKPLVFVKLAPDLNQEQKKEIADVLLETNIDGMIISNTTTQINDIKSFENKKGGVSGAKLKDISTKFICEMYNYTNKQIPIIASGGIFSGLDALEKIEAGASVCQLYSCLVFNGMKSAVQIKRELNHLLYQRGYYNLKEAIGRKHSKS

[5] = inhibition of PAO1 biofilm formation – strain PAO1, LB-PBS medium, absorbance 600 nm, primary screen (AID 1176); also: test concentration not given here; conditions: P. aeruginosa PAO1 growth/biofilm, A600, 12 h; higher = more signal
[6] = growth modulation of vineyard yeast isolate – strain RM11-1a, OD600, basal, 24 h, primary screen (AID 1177);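 also: cultures grown under basal conditions with no added stressor; test concentration not given here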; conditions: S. cerevisiae RM11-1a growth, OD600, 24 h; higher = more signal, called active from +8 up or from −8 down
[7] = growth of efflux-deficient E. coli DRC39 – strain DRC39, OD650, 24 h, E. coli filamentation inducers, primary screen (AID 1178);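 also: growth measured as culture turbidity by optical density at 650 nm; test concentration not given here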; conditions: E. coli DRC39 acrAB, higher = more signal, called active from +8 up or from −8 down
[8] = growth of efflux-deficient E. coli DRC39 – strain DRC39, OD650, 48 h, E. coli filamentation inducers, primary screen (AID 1179);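 also: screen aims at cell division blockers that make cells filament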; conditions: E. coli DRC39 delta-acrAB growth, higher = more signal, called active from +8 up or from −8 down
[9] = viability profiling in RPMI8226 myeloma cells – cell-based, resazurin fluorescence, basal, 24 h, PK04 Diversity Set, profiling panel (AID 1180); conditions: higher = more signal;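 also: RPMI8826 multiple myeloma cell line at 5000 cells per well; test concentration not given here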
[10] = molecular target: E3 ubiquitin-protein ligase XIAP (Homo sapiens) (UniProt P98170); assay: small molecules binding XIAP protein – biophysical, small-molecule microarray, fluorescence 635 nm, primary screen (AID 1181); conditions: higher = more signal;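 also: score merges 667 nm emission and signal to noise over triplicate slides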
E3 ubiquitin-protein ligase XIAP (Homo sapiens), sequence (P98170 whole entry, looked up): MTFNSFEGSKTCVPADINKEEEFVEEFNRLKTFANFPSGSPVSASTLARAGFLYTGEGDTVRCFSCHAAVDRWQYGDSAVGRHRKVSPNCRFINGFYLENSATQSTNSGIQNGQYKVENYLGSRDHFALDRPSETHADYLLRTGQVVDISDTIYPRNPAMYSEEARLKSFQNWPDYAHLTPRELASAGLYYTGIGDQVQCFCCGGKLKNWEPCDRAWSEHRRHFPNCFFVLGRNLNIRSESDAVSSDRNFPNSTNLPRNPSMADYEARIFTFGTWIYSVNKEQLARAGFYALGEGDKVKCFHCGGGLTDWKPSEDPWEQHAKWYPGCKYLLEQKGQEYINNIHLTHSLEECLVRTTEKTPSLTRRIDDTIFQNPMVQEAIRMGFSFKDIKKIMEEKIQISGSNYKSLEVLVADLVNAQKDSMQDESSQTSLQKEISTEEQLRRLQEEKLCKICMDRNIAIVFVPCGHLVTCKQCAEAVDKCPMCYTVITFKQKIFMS

## CCCN1C(=O)[C@]2(CCC(=O)OC(C)(C)C)N=C(c3ccc(OCCCO)cc3)O[C@@H]2c2ccccc21
[1]
  z-score: -0.154
[2]
  z-score: -0.836 (inactive)
[3]
  z-score: -2.08 (inactive)
[4]
  composite z-score: 0.023 (inactive)
[5]
  z-score: 3.33 (inactive)
[6]
  z-score: 0.654 (inactive)
[7]
  z-score: 1.08 (inactive)
[8]
  z-score: 0.0565 (inactive)
[9]
  z-score: -2.7
[10]
  composite z-score: 0.118

## CN(C)C(=O)[C@@]1(Cc2ccccc2CN=[N+]=[N-])COC(c2ccc(OCCCO)cc2)=N1
[1]
  z-score: 1.01
[2]
  z-score: -4.86 (inactive)
[3]
  z-score: -1.19 (inactive)
[4]
  composite z-score: -0.311 (inactive)
[5]
  z-score: -0.732 (inactive)
[6]
  z-score: 3.73 (inactive)
[7]
  z-score: 1.04 (inactive)
[8]
  z-score: 1.58 (inactive)
[9]
  z-score: 0.196
[10]
  composite z-score: 0.153

## CC(C)C(=C=CC[C@H](O)c1ccccc1OCCO)C[C@H](O)COCc1ccccc1
[1]
  z-score: -0.0813
[2]
  z-score: -1.07 (inactive)
[3]
  z-score: -0.271 (inactive)
[4]
  composite z-score: -2.12 (inactive)
[5]
  z-score: 0.731 (inactive)
[6]
  z-score: -0.154 (inactive)
[7]
  z-score: -0.145 (inactive)
[8]
  z-score: -0.306 (inactive)
[9]
  z-score: -0.921
[10]
  composite z-score: 0.17

## CC(C)NC(=O)[C@@H]1c2ccccc2C(=O)N(Cc2ccc(OC(F)(F)F)cc2)[C@H]1c1ccc(CO)cc1
[1]
  z-score: -1.14
[2]
  z-score: 0.924 (inactive)
[3]
  z-score: 0.155 (inactive)
[4]
  composite z-score: -4.48 (inactive)
[5]
  z-score: 0.627 (inactive)
[6]
  z-score: 0.91 (inactive)
[7]
  z-score: -0.386 (inactive)
[8]
  z-score: -0.664 (inactive)
[9]
  z-score: 0.808
[10]
  composite z-score: -0.16

## CO[C@H]1O[C@H](CO)[C@@H](OC(=O)Nc2ccc3c(c2)OCO3)[C@H](OC(=O)Nc2ccccc2-c2ccccc2)[C@H]1OC(=O)Nc1ccccc1-c1ccccc1
[1]
  z-score: -2.5
[2]
  z-score: 2.05 (inactive)
[3]
  z-score: -2.94 (inactive)
[4]
  composite z-score: 0.656 (inactive)
[5]
  z-score: 0.553 (inactive)
[6]
  z-score: 4.05 (inactive)
[7]
  z-score: 0.335 (inactive)
[8]
  z-score: -0.303 (inactive)
[9]
  z-score: -2.63
[10]
  composite z-score: 0.441

## C=C(COC)C(=O)CC[C@H](OC(=O)c1cccnc1)c1ccc(OCCO)cc1
[1]
  z-score: -0.974
[2]
  z-score: -3.4 (inactive)
[3]
  z-score: -0.443 (inactive)
[4]
  composite z-score: -2.45 (inactive)
[5]
  z-score: -0.0342 (inactive)
[6]
  z-score: 1.29 (inactive)
[7]
  z-score: -0.768 (inactive)
[8]
  z-score: -0.8 (inactive)
[9]
  z-score: -0.776
[10]
  composite z-score: -0.0013

## C=CCC(OC(C)=O)[C@@H]1[C@@H](N(Cc2cccc3ccccc23)C(=O)c2ccc(-c3ccccc3)cc2)c2cc(OCCCO)ccc2N1C(=O)Cc1ccc2ccccc2c1 (stereo not given in full)
[1]
  z-score: 0.236
[2]
  z-score: 0.716 (inactive)
[3]
  z-score: 0.331 (inactive)
[4]
  composite z-score: -0.0628 (inactive)
[5]
  z-score: 0.444 (inactive)
[6]
  z-score: -0.368 (inactive)
[7]
  z-score: -0.416 (inactive)
[8]
  z-score: -0.236 (inactive)
[9]
  z-score: 0.193
[10]
  composite z-score: -0.179

## NC(=O)N1C(=O)C2C(C1=O)C1C=C(CCCO)C2C(c2ccc(CN3CCCC3)cc2)N1Cc1cc2c(cc1Br)OCO2 (stereo not given)
[1]
  z-score: -0.766
[2]
  z-score: -0.222 (inactive)
[3]
  z-score: -1.29 (inactive)
[4]
  composite z-score: 0.0032 (inactive)
[5]
  z-score: 0.792 (inactive)
[6]
  z-score: -0.572 (inactive)
[7]
  z-score: -0.672 (inactive)
[8]
  z-score: -0.299 (inactive)
[9]
  z-score: -1.5
[10]
  composite z-score: 0.0251

## O=C1C[C@@](C(=O)NC2CC2)(c2ccc([N+](=O)[O-])cc2)[C@@H](c2ccc(CO)cc2)N1C1CCCCC1
[1]
  z-score: 0.363
[2]
  z-score: -1.44 (inactive)
[3]
  z-score: 1.23 (inactive)
[4]
  composite z-score: -6.96 (inactive)
[5]
  z-score: 1.46 (inactive)
[6]
  z-score: -2.37 (inactive)
[7]
  z-score: 0.0991 (inactive)
[8]
  z-score: -0.0005 (inactive)
[9]
  z-score: 1.48
[10]
  composite z-score: -0.0574

## C=CCC(OC(C)=O)[C@@H]1[C@@H](N(Cc2cc3ccccc3o2)C(=O)Cc2ccc(OC)cc2)c2cc(OCCCO)ccc2N1C(=O)c1ccc2ccccc2n1 (stereo not given in full)
[1]
  z-score: -1.11
[2]
  z-score: -0.791 (inactive)
[3]
  z-score: 0.472 (inactive)
[4]
  composite z-score: 0.278 (inactive)
[5]
  z-score: 0.268 (inactive)
[6]
  z-score: -0.266 (inactive)
[7]
  z-score: 0.945 (inactive)
[8]
  z-score: 0.346 (inactive)
[9]
  z-score: -0.0391
[10]
  composite z-score: -0.058

## COc1ccc([Si](C)(C)[C@@H]2[C@@H](CC(=O)N3Cc4ccccc4C[C@H]3CO)O[C@]3(C(=O)N(Cc4cccc(N5CCOC5=O)c4)c4ccccc43)[C@H]2C)cc1
[1]
  z-score: -1.02
[2]
  z-score: -0.238 (inactive)
[3]
  z-score: -2.17 (inactive)
[4]
  composite z-score: 0.314 (inactive)
[5]
  z-score: 0.79 (inactive)
[6]
  z-score: 1.64 (inactive)
[7]
  z-score: -0.742 (inactive)
[8]
  z-score: -0.655 (inactive)
[9]
  z-score: -2.05
[10]
  composite z-score: -0.13

## C=C(C)[C@@H]1CC=C(C(O)C2C=CC3C(=O)N(C)C(=O)C3N2Nc2ccc([N+](=O)[O-])cc2[N+](=O)[O-])CC1 (stereo not given in full)
[1]
  z-score: -0.902
[2]
  z-score: 0.522 (inactive)
[3]
  z-score: -1.28 (inactive)
[4]
  composite z-score: -0.109 (inactive)
[5]
  z-score: 0.599 (inactive)
[6]
  z-score: 0.442 (inactive)
[7]
  z-score: -0.358 (inactive)
[8]
  z-score: -0.339 (inactive)
[9]
  z-score: -1.1
[10]
  composite z-score: 0.158

## COc1ccc([Si](C)(C)[C@@H]2[C@@H](CC(=O)N3CCC[C@H]3CO)O[C@]3(C(=O)N(Cc4cccc(N5CCCCC5=O)c4)c4ccccc43)[C@H]2C)cc1
[1]
  z-score: -1.26
[2]
  z-score: -0.51 (inactive)
[3]
  z-score: -2 (inactive)
[4]
  composite z-score: -0.877 (inactive)
[5]
  z-score: 0.319 (inactive)
[6]
  z-score: 0.625 (inactive)
[7]
  z-score: 0.894 (inactive)
[8]
  z-score: 0.6 (inactive)
[9]
  z-score: -2.68
[10]
  composite z-score: 0.0167

## C=CCNC(=O)[C@@H]1[C@H]2C(=O)O[C@H](c3ccccc3)[C@H](c3ccccc3)N2[C@H](c2ccc(OCCO)cc2)[C@@]12C(=O)Nc1ccc(C#CC3(O)CCCCCC3)cc12
[1]
  z-score: -1.01
[2]
  z-score: 0.933 (inactive)
[3]
  z-score: -2.37 (inactive)
[4]
  composite z-score: 0.315 (inactive)
[5]
  z-score: 2.09 (inactive)
[6]
  z-score: 1.16 (inactive)
[7]
  z-score: -0.347 (inactive)
[8]
  z-score: -0.797 (inactive)
[9]
  z-score: -2
[10]
  composite z-score: -0.0095

## O=C1O[C@H](c2ccccc2)[C@H](c2ccccc2)N2[C@H]1[C@@H](C(=O)O)[C@]1(C(=O)Nc3ccc(C#CCCO)cc31)[C@H]2c1ccc(OCCO)cc1
[1]
  z-score: 0.174
[2]
  z-score: -0.829 (inactive)
[3]
  z-score: 0.686 (inactive)
[4]
  composite z-score: -1.01 (inactive)
[5]
  z-score: 0.967 (inactive)
[6]
  z-score: 0.159 (inactive)
[7]
  z-score: 0.312 (inactive)
[8]
  z-score: 0.471 (inactive)
[9]
  z-score: 0.68
[10]
  composite z-score: -0.177

## O=C(NC1CC1)[C@@H]1c2ccccc2C(=O)N(CC23CC4CC(CC(C4)C2)C3)[C@H]1c1ccc(CO)cc1
[1]
  z-score: 0.658
[2]
  z-score: -0.498 (inactive)
[3]
  z-score: 0.74 (inactive)
[4]
  composite z-score: -0.329 (inactive)
[5]
  z-score: 0.338 (inactive)
[6]
  z-score: 0.123 (inactive)
[7]
  z-score: -0.0508 (inactive)
[8]
  z-score: -0.428 (inactive)
[9]
  z-score: 1.07
[10]
  composite z-score: 0.141

## Cc1ccc(N2C(=O)c3ccccc3[C@](C)(C(=O)NCCCN(C)C)[C@@H]2c2ccc(CO)cc2)nc1
[1]
  z-score: 0.218
[2]
  z-score: -0.742 (inactive)
[3]
  z-score: -0.296 (inactive)
[4]
  composite z-score: 0.0135 (inactive)
[5]
  z-score: 0.084 (inactive)
[6]
  z-score: -0.764 (inactive)
[7]
  z-score: -0.0003 (inactive)
[8]
  z-score: -0.575 (inactive)
[9]
  z-score: -0.0858
[10]
  composite z-score: -0.158

## CC1=C([C@H](O)CCc2ccccc2)[C@H](CO)n2c(=O)n(-c3ccccc3)c(=O)n2C1
[1]
  z-score: 0.331
[2]
  z-score: -2.79 (inactive)
[3]
  z-score: 0.199 (inactive)
[4]
  composite z-score: -1.34 (inactive)
[5]
  z-score: 0.589 (inactive)
[6]
  z-score: -1.97 (inactive)
[7]
  z-score: 1.19 (inactive)
[8]
  z-score: 1.35 (inactive)
[9]
  z-score: 0.12
[10]
  composite z-score: -0.237

## CC(C)N1C(=O)c2ccccc2[C@@H](C(=O)NCC(F)(F)F)[C@@H]1c1ccc(CO)cc1
[1]
  z-score: 0.4
[2]
  z-score: -0.102 (inactive)
[3]
  z-score: 0.0516 (inactive)
[4]
  composite z-score: -0.262 (inactive)
[5]
  z-score: -0.0807 (inactive)
[6]
  z-score: 0.436 (inactive)
[7]
  z-score: -0.196 (inactive)
[8]
  z-score: -0.484 (inactive)
[9]
  z-score: 0.236
[10]
  composite z-score: -0.111

## COc1ccc([Si](C)(C)[C@H]2[C@H](CCO)O[C@@]3(C(=O)N(Cc4ccc(NC(=O)[C@H](C)O)cc4)c4ccccc43)[C@@H]2C)cc1
[1]
  z-score: -4.93
[2]
  z-score: 0.532 (inactive)
[3]
  z-score: -8.02 (active)
[4]
  composite z-score: -0.0575 (inactive)
[5]
  z-score: -0.753 (inactive)
[6]
  z-score: 3.05 (inactive)
[7]
  z-score: -0.106 (inactive)
[8]
  z-score: -0.802 (inactive)
[9]
  z-score: -6.21
[10]
  composite z-score: -0.0592
